# Experiments:
# Assay in all cases: DAPPL (digital affinity profiling via proximity ligation, sequencing); 10 mM Tris-HCl pH 7.5, 50 mM NaCl, 1 mM DTT, 4% glycerol, room temperature, 30 min; GST-TFs on glutathione beads, 16-mer random dsDNA library, 0.1% formaldehyde crosslink after washing; high values mean tight binding
# Conditions in all cases: protein: recombinant; tags: N-terminal GST; dsDNA, one strand shown
# ETV1 = ETV1 (Homo sapiens, UniProt P50549 1-477)
# Procedure, shortened: (§1)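 Human transcription factors fused to GST were expressed in yeast, captured on glutathione beads, given DNA barcodes and pooled with a GST-only negative control. Pools were incubated with 200 nmole of a 16-mer random double-stranded DNA library in Tris/NaCl/DTT/glycerol buffer at room temperature for 30 min. They were then washed, crosslinked with 0.1% formaldehyde, proximity-ligated (BsaI/T4 ligase, 1 h, 37 °C), PCR-amplified and sequenced on an Illumina NextSeq500. Binding signal is each 6-mer's read frequency for a factor divided by its frequency for the GST control.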
# ERF = target: T1, ERF (Homo sapiens, UniProt P50548 1-548)
# T1 sequence: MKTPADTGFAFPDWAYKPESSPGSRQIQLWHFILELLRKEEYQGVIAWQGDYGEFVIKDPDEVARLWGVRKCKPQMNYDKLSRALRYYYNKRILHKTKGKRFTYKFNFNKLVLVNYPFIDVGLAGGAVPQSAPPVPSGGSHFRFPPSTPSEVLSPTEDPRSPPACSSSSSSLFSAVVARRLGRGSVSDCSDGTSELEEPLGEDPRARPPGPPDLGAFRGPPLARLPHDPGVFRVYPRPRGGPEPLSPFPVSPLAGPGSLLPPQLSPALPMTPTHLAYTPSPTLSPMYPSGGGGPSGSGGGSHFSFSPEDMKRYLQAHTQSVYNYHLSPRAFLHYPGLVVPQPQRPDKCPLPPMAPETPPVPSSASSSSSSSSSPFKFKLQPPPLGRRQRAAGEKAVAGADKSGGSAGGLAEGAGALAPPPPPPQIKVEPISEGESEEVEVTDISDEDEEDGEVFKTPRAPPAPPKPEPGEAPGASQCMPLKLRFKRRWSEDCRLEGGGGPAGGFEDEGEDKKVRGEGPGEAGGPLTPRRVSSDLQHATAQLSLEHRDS
# Procedure, shortened: as §1
# ETV3L = target: T2, ETV3L (Homo sapiens, UniProt Q6ZN32 1-361)
# T2 sequence: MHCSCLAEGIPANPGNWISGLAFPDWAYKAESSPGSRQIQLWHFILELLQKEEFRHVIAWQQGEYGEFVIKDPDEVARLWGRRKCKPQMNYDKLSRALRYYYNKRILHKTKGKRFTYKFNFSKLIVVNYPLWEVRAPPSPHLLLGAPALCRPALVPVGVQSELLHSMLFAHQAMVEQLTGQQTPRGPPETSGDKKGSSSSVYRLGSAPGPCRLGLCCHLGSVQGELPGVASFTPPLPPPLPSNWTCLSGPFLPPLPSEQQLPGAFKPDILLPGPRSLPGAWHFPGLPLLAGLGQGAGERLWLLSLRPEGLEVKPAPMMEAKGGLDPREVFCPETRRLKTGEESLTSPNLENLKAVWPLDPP
# Procedure, shortened: as §1
# ETS2 = target: T3, ETS2 (Homo sapiens, UniProt P15036 1-469)
# T3 sequence: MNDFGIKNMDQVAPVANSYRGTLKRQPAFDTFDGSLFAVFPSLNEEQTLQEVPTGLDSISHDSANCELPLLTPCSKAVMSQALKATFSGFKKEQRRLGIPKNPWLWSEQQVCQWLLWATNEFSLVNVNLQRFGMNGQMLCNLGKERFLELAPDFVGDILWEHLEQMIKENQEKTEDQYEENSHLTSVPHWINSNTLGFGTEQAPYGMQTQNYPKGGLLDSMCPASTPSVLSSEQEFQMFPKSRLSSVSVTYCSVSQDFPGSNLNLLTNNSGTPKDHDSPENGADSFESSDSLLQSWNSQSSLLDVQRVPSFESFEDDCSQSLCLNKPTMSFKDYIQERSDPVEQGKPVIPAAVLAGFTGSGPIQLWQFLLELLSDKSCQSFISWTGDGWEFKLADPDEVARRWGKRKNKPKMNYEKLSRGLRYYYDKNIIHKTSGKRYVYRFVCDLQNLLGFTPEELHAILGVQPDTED
# Procedure, shortened: as §1
# SPDEF = target: T4, SPDEF (Homo sapiens, UniProt O95238 1-335)
# T4 sequence: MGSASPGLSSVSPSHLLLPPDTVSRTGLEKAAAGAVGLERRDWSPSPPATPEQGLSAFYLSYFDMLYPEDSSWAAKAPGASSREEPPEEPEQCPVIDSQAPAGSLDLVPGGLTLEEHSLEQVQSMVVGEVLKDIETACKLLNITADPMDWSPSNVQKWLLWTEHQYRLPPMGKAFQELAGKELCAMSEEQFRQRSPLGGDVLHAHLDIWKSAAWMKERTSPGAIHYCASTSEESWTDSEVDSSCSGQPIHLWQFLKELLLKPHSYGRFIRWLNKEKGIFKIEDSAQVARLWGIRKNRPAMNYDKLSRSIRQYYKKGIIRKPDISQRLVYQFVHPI
# Procedure, shortened: as §1
# ETV7 = target: T5, ETV7 (Homo sapiens, UniProt Q9Y603 1-341)
# T5 sequence: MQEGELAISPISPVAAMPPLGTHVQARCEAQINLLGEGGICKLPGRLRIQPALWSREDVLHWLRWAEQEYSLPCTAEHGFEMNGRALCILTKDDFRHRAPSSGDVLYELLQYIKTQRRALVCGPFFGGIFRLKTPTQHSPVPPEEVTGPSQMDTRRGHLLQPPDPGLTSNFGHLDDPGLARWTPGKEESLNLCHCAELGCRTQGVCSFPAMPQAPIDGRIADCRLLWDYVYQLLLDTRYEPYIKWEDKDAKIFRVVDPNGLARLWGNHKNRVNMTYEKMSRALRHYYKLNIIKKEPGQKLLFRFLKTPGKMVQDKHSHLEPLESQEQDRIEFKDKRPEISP
# Procedure, shortened: as §1
# ELF5 = target: T6, ELF5 (Homo sapiens, UniProt Q9UKW6-2 1-255)
# T6 sequence: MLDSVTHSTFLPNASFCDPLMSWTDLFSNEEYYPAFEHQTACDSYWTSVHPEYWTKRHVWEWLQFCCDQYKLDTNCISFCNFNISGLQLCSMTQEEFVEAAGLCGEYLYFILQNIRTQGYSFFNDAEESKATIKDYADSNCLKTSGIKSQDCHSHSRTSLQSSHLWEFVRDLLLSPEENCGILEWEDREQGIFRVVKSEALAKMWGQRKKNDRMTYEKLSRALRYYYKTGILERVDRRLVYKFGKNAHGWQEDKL
# Procedure, shortened: as §1
# ETV3 = target: T7, ETV3 (Homo sapiens, UniProt P41162-2 1-143)
# T7 sequence: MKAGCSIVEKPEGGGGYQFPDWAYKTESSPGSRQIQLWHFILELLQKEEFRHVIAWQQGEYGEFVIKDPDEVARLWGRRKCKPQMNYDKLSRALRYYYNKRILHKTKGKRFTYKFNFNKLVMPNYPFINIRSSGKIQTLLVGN
# Procedure, shortened: as §1
# ETV6 = ETV6 (Homo sapiens, UniProt P41212 1-452)
# Sequence of ETV6 (P41212 whole entry): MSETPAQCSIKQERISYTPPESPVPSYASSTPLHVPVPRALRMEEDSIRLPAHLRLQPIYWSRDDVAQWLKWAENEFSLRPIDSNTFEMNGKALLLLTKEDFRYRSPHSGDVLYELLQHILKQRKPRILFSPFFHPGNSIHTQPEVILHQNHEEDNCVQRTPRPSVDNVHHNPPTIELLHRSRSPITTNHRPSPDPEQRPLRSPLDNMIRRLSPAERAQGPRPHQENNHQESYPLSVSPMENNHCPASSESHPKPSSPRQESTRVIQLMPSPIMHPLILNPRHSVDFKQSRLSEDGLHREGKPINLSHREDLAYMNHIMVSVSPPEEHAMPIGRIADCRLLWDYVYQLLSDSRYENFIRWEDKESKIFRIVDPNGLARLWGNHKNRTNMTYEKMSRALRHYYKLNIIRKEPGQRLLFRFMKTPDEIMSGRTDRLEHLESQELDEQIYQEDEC
# Procedure, shortened: as §1
# Sequence of ETV1 (P50549 whole entry, the tested form may be a part): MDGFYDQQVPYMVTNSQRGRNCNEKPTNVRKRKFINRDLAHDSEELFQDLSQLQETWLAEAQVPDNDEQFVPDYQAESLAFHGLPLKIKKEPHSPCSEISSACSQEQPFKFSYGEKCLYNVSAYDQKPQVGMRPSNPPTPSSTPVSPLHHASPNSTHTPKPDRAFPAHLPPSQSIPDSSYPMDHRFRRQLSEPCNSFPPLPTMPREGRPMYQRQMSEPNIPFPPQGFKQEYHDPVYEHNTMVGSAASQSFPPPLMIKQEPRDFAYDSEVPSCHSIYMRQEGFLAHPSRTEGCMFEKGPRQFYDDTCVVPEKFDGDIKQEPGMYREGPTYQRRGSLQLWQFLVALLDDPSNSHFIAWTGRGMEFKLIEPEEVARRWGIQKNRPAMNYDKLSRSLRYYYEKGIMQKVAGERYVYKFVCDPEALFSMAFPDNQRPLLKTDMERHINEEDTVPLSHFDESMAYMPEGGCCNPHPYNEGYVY
sequence,measurement,setting,value
AACTAG,binding signal,ETV1,"1.15 fold enrichment (6-mer frequency, TF over GST control)"
same,binding signal,ERF,"1.16 fold enrichment (6-mer frequency, TF over GST control)"
same,binding signal,ETV3L,"1.09 fold enrichment (6-mer frequency, TF over GST control)"
same,binding signal,ETS2,"1.11 fold enrichment (6-mer frequency, TF over GST control)"
same,binding signal,SPDEF,"1.08 fold enrichment (6-mer frequency, TF over GST control)"
same,binding signal,ETV7,"1.1 fold enrichment (6-mer frequency, TF over GST control)"
same,binding signal,ELF5,"1.13 fold enrichment (6-mer frequency, TF over GST control)"
same,binding signal,ETV3,"1.14 fold enrichment (6-mer frequency, TF over GST control)"
same,binding signal,ETV6,"1.15 fold enrichment (6-mer frequency, TF over GST control)"

# Source: paper PMC7862700, “An all-to-all approach to the identification of sequence-specific readers for epigenetic DNA modifications on cytosine”
